40 compounds from PubChem BioAssay (Tox21) can be followed below.

Records with an inconclusive call do not appear. A call without a number means that no potency is given here. Values without a mark were called inactive. Active and inactive are the calls of the source. Calls come from the whole dose curve; as a rule, active = well fitted cell-killing curve with a large enough effect in the repeat runs; inconclusive = weak or mixed curves, or effect the other way; inactive = flat fitted curve, though single readings scatter.

This assay is described as follows: qHTS RealTime-Glo MT Cell Viability Assay in HepG2 cells - 0 hour (AID 1224889). Note: nearly all actives have a fitted effect of over 50% in size. To be noted: RealTime-Glo luminescence; series mostly up to 76.8 µM. From the text: U.S. Tox21 Program National Center for Advancing Translational Sciences [NCATS] NIH Chemical Genomics Center [NCGC] U.S. Environmental Protection Agency [EPA] National Institutes of Environmental Health Sciences [NIEHS] National Toxicology Program [NTP] U.S. Food and Drug Administration [FDA] Tox21 Assay Overview: Measure of cell viability is critical in the cell-base assay. Analysis of cell viability is necessary for the characterization of cell responses to cytotoxic drugs and environmental stress. A RealTime-Glo MT Cell Viability Assay to monitor cell viability in real time of continues cell culture during 40 hours of compound treatment was used to screen Tox21 10K library compounds in HepG2 cells. The RealTime-Glo MT Cell Viability Assay is a nonlytic, homogeneous, bioluminescent method to measure cell viability in real time using a simple, plate-based method. The assay involves adding NanoLuc luciferase and a cell-permeant prosubstrate to cells in culture. Viable cells reduce the proprietary prosubstrate to generate a substrate for NanoLuc luciferase. This substrate diffuses from cells into the surrounding culture medium, where it is rapidly used by the NanoLuc Enzyme to produce a luminescent signal. The signal correlates with the number of viable cells, making the assay well suited for cytotoxicity studies.
Tox21 Assay Protocol Summary: The mixture of HepG2 cell suspension and reagents were dispensed at 600cells/6 ul/well in 1536-well tissue culture treated black solid bottom plates using a Multidrop dispenser. After the assay plates were incubated at a 37 C/5% CO2 incubator for 5 hours, 23 nL of compounds dissolved in DMSO, positive and negative controls was transferred to the assay plate by a pintool work station. The plates were incubated at 37 C for 40 hours. The luminescence intensity were measured at 0h, 8h, 16h, 24h, 32h and 40h time points using ViewLux plate reader during compound treatment.
For orientation: Quantitative high-throughput screening tests each substance at several concentrations.
Turning to `NC(N)=Nc1nc(CSCC/C(N)=N/S(N)(=O)=O)cs1`, the Potency result was “inactive”. Take `Cc1ccnc2c1NC(=O)c1cccnc1N2C1CC1`: the Potency result was “inactive”.

As for `Nc1nc2ccccc2[nH]1`, the Potency result was “inactive”. With `NC(Cc1ccc(Cl)cc1)C(=O)O` (stereo not given), the activity change, negative = cytotoxicity was -2.96% [at 0.29 µM].

As for `Cc1occc(=O)c1OC(=O)C(C)C`, the Potency entry is “inactive”. With `CC[C@H]1CN2CCc3cc(OC)c(OC)cc3[C@@H]2C[C@@H]1C[C@H]1NCCc2cc(OC)c(OC)cc21`, the Potency entry was “inactive”. The same measure, in the same setting: to `Cc1cccc2n[nH]nc12` belongs “inactive”. The same measure, in the same setting: to `CCOc1ccc2c(c1)C(C)=CC(C)(C)N2` belongs “inactive”; to `O`, “inactive”. On the same count and under the same terms, the value for `Cc1scc2c1N(C(=O)CN1CCN(C)CC1)c1ccccc1NC2=O` was “inactive”; that for `O=C(O)c1cccc(C(=O)O)c1` was “inactive”.

Regarding `Cc1cccc([N+](=O)[O-])c1C(=O)O`, the Potency entry was “inactive”. For the compound `CCCCN(CCO)CCCC`, the Potency result was “inactive”. On the same count and under the same terms, the value for `O=C(Nc1ccccc1SSc1ccccc1NC(=O)c1ccccc1)c1ccccc1` was “inactive”. Same read-out and setting: to `CCCN[C@H]1CCc2nc(N)sc2C1` belongs “inactive”; to `[Cl][In]([Cl])[Cl]`, “inactive”.

On to `NCCO`, for which the Potency result was “inactive”. `CCCCC(CC)COC(=O)CC(C(=O)OCC(CC)CCCC)S(=O)(=O)O` (stereo not given): the Potency result is “inactive”.

As for `c1cc(C(c2ccc(OCC3CO3)cc2)C(c2ccc(OCC3CO3)cc2)c2ccc(OCC3CO3)cc2)ccc1OCC1CO1` (stereo not given), the Potency result is “inactive”. On to `CCN(CC)CCOc1ccc(/C(=C(\Cl)c2ccccc2)c2ccccc2)cc1`, for which the Potency entry is “inactive”.

In the case of `CC(C)(C)c1ccccc1`, the Potency result is “inactive”. As for `BrC1CCC(Br)C(Br)CCC(Br)C(Br)CCC1Br` (stereo not given), the Potency entry is “inactive”.

Turning to `Cc1cccc(O)c1C`, the Potency entry is “inactive”. Same read-out and setting: the value for `C=CS(=O)(=O)O` was “inactive”; that for `CC[C@]1(O)C[C@@H]2CN(CCc3c([nH]c4ccccc34)[C@@](C(=O)OC)(c3cc4c(cc3OC)N(C)[C@H]3[C@@](O)(C(=O)OC)[C@H](OC(C)=O)[C@]5(CC)C=CCN6CC[C@]43[C@@H]65)C2)C1` was “inactive”. Same read-out and setting: to `Oc1c(Cl)cc(Cl)c(Cl)c1Cc1c(O)c(Cl)cc(Cl)c1Cl` belongs “inactive”. Same read-out and setting: the value for `CCOc1ccccc1C(N)=O` was “inactive”; that for `C/C=C/c1ccc(OCC)c(O)c1` was “inactive”; that for `CC(=O)CC(C)=O` was “inactive”. As to `CC(=O)OCC1=C(C(=O)O)N2C(=O)[C@@H](NC(=O)Cc3cccs3)[C@H]2SC1`, the Potency result is “inactive”. As to `c1ccc2cc3c(ccc4ccccc43)cc2c1`, the Potency result is “inactive”. Same read-out and setting: the value for `CCn1c2ccccc2c2cc(N)ccc21` was “inactive”. Still for that read-out and setting: to `O=C(O)Cn1cnnn1` belongs “inactive”; to `CC[C@@H](N)CO`, “inactive”; to `O=C(Oc1ccccc1)c1ccccc1O`, “inactive”.

Take `C1COC(NC(C2CC2)C2CC2)=N1`: the Potency result is “inactive”.

In the case of `CC(C(O)c1ccc(O)cc1)N1CCC(Cc2ccccc2)CC1` (stereo not given), the Potency entry is “inactive”. In the case of `O=C(O)c1cc(Cl)cc(Cl)c1`, the Potency result is “inactive”.

`CC(C)C(=O)c1c(C(C)C)nn2ccccc12`: the Potency entry was “inactive”. Turning to `Cc1cc(Cc2cc(C)cc(C(C)(C)C)c2O)c(O)c(C(C)(C)C)c1`, the Potency entry is “inactive”.
